Rows were chosen to be rich in hits. Some 3.9% of all compounds tested hit in one or more screens of this group.
ALR H2O2 inh: inhibitors of human ALR sulfhydryl oxidase, primary screen, biochemical, H2O2 detection, HRP-luminol luminescence, single point; purified ALR, DTT oxidation; inhibition, % (no concentration beside the values); 290,000 compounds, 3.8% hits; AID 485317, 2010;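 active means mean replicate inhibition above about 79%, with every replicate also reaching it, limit read from the data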
Target sequence (P55789 whole entry, looked up): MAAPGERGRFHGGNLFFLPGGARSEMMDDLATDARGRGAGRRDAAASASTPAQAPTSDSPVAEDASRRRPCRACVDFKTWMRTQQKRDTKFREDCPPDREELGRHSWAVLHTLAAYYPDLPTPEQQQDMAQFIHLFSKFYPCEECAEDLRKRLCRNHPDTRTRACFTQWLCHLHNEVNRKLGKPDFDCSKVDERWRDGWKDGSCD
NSD2 HMT inh: NSD2 histone methyltransferase inhibitors, primary screen, biochemical, AlphaScreen, single concentration, set 2; Histone-lysine N-methyltransferase NSD2 (Homo sapiens), O96028; NSD2 peptide methylation, 120 min; inhibition, % at 12.5 µM; 310,000 compounds, 0.54% hits; AID 743445, 2014; in the data active means inhibition above about 50%
SUMO Mot1 rescue: yeast Mot1-301 growth rescue at high temperature, primary screen, SUMOylation pathway inhibitor project, S. cerevisiae, ATP luminescence, 38.5C | 320,000 compounds, 1% hits | S. cerevisiae Mot1-301 growth rescue; percent above DMSO median, 100 means doubled | growth rescue, % at 18.8 µM;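 active means every valid replicate shows activation above 250% relative to neutral control wells; inactive means the rest, any valid replicate at or below 250%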;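 further: OY570 slx delta 5 strain wells were the positive control but not used for scaling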
CDK5 p35 inh: inhibitors of human CDK5/p35 kinase, primary screen, biochemical, single concentration; Cyclin-dependent kinase 5 (Homo sapiens) + Cyclin-dependent kinase 5 activator 1 (Homo …; Recombinant CDK5/p35, ADP-Glo luminescence, 60 min; inhibition, % at 10 µM; 330,000 compounds, 0.01% hits; AID 488839, 2010;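 active means highest replicate inhibition of at least 50% and at least 75% of replicates reaching 50%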;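 further: plate controls were DMSO neutral control for no effect and GW8510 at 10 µM for full effect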
Glyco luc inh: increase of ERlucT glycosylation luciferase signal, primary screen, N-linked glycosylation inhibitor project, D54 ERlucT cells, luminescence, set 2 | AID 588692, 2011 | 360,000 compounds, 0.23% hits | reporter increase, % at 12.5 µM | D54 ERlucT glycosylation luciferase reporter, 24 h; percent of 100 nM tunicamycin response;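 active means mean luciferase reporter signal, scaled so untreated is 0 and the glycosylation-blocking control 100, at or above a set limit in every replicate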;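 further: luciferase carries N-glycosylation sites so blocking glycosylation raises the light; 0% = median of neutral control wells and 100% = median of 100 nM tunicamycin wells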
CASP6 VEID inh: human caspase-6 inhibitors, primary screen, biochemical, VEID-R110 fluorescence, single point, set 2; P55212; purified caspase-6, Z-VEID-R110 cleavage fluorescence; inhibition, % at 12.5 µM; 350,000 compounds, 0.53% hits; AID 686996, 2013;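 active means mean inhibition across replicates at least about 35%, with every replicate also reaching that limit, limit read from the data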;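 further: 0% = median of neutral control wells and 100% = no fluorescence left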
Target sequence (P55212 24-179 limits assumed): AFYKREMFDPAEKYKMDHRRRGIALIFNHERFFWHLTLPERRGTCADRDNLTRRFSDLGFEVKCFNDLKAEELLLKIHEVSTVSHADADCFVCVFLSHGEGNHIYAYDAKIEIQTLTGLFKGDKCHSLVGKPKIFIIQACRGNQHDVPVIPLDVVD
Target sequence (P55212 194-293 limits assumed): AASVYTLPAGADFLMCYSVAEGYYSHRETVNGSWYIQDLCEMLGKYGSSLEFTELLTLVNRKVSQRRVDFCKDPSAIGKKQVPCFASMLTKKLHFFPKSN
Active calls of the source: *; . = not tested or not shown.

SMILES	ALR H2O2 inh	NSD2 HMT inh	SUMO Mot1 rescue	CDK5 p35 inh	Glyco luc inh	CASP6 VEID inh
CN(C)c1ccc(/C=N/OC(=O)Nc2ccccc2)cc1	84.3*	3.5	-4.2	0.3	-12.7	-2.3
CCN(CCCNC(=O)C1CCC(=O)N1Cc1ccccc1Cl)c1cccc(C)c1 (configuration not stated)	98.9*	6.0	-2.1	3.4	-8.0	.
O=C(CSc1ncn[nH]1)CSc1ncn[nH]1	93.6*	.	-12.8	0.8	5.8	6.1
Oc1c(Cl)cc(Cl)cc1C=Nc1ccccc1N1CCCC1	98.1*	.	2.3	.	.	.
Cc1[nH]c2ccccc2c1CCC(N)=O	98.5*	2.4	3.2	-3.5	0.4	.
Cc1ccc(C(=O)O/N=C(\N)c2cccc([N+](=O)[O-])c2)cc1	49.3	2.8	-14.5	2.5	-7.1	1.5
COc1ccc(-c2nc(C#N)c(NCCCN(C)C)o2)cc1OC	59.1	5.4	306.4*	1.0	2.7	.
C[C@H]1CN([C@@H](C)CO)S(=O)(=O)c2ccc(-c3cncnc3)cc2O[C@H]1CN(C)C(=O)Cc1ccccc1	.	.	.	.	.	3.1
Cc1sc2nc(CN3CCCCC3)nc(Cl)c2c1C	98.0*	5.0	-13.7	-0.1	-2.6	9.7
C[C@@H]1CN([C@H](C)CO)C(=O)c2cc(C#CC3(O)CCCC3)cnc2O[C@H]1CN(C)C(=O)Cc1cccnc1	.	.	.	.	.	-0.3
Cc1ccc(NC2CCCN(C(=O)c3ccccc3N3CCOCC3)C2)cc1C (configuration not stated)	99.2*	9.4	-2.3	0.6	0.1	0.8
O=C(CCCn1c(=O)[nH]c2ccsc2c1=O)N1CCCCC1	2.8	-0.7	-1.5	4.4	-0.2	.
COc1cccc(C=Nc2ccc3c(c2)OCCO3)c1O	87.4*	1.0	985.1	-0.9	-6.0	.
NC(=O)NC(=O)C(Nc1ccc(N2CCCCC2)cc1)c1ccccc1 (configuration not stated)	99.1*	13.5	-12.9	0.7	-0.4	1.2
CCC(=O)Nc1ccc2c(c1)C(=O)N(C)[C@H]1CC[C@@H](CC(=O)NCC3CCCCC3)O[C@H]1CO2	.	.	.	.	.	-2.6
O=C(Nc1c2ccccc2nc2ccccc12)C(Cl)(Cl)Cl	-16.8	.	-4.6	-1.7	93.0*	.
C[C@H](O)C#Cc1cnc2c(c1)C(=O)N([C@H](C)CO)C[C@H](C)[C@H](CN(C)Cc1cccc(F)c1)O2	.	.	.	.	.	0.3
CC1(C)CN(c2ccc(CC#N)cc2)C1=O	0.0	0.3	-0.9	-0.6	1.9	.
Cc1cc(C(=O)c2ccccc2)cc(C)c1O	.	-1.1	.	0.4	0.1	1.9
COC(=O)Nc1ccc(S(=O)(=O)N2CCC(C(=O)NC3CCCCC3)CC2)cc1	-7.2	-2.3	308.4*	-0.4	-1.9	-1.5
O=C(CN1CCOCC1)NCC[C@@H]1CC[C@H](NS(=O)(=O)c2ccc(F)cc2)[C@@H](CO)O1	.	.	.	.	.	-0.6
COC(=O)CSc1nc(N)c(C#N)c(-c2ccco2)c1C#N	.	-4.9	9.2	1.2	1.7	.
C[C@@H]1CN([C@@H](C)CO)S(=O)(=O)c2ccc(C3=CCCCC3)cc2O[C@@H]1CN(C)C(=O)Cc1ccccc1	.	.	.	.	.	2.8
COc1cc(/C=N/NC(=O)c2cccc(NC(=O)c3ccccc3Cl)c2)ccc1O	87.7*	-0.7	6.3	-0.1	-0.1	2.0
COc1cccc(S(=O)(=O)N[C@@H]2CC[C@@H](CCn3cc(-c4ccccn4)nn3)O[C@@H]2CO)c1	.	.	.	.	.	-1.0
SMILES	ALR H2O2 inh	NSD2 HMT inh	SUMO Mot1 rescue	CDK5 p35 inh	Glyco luc inh	CASP6 VEID inh
O=C(C[C@@H]1C[C@H]2c3cc(NS(=O)(=O)c4ccccc4)ccc3O[C@H]2[C@H](CO)O1)NCC(F)(F)F	.	.	.	.	.	4.7
CCN(CC)S(=O)(=O)c1ccc(NC(=O)CSc2ncnc3ccccc23)cc1	97.7*	-2.3	5.8	-0.7	2.5	.
O=[N+]([O-])c1ccc(Nc2ccc(N3CCOCC3)cc2)c([N+](=O)[O-])c1	98.6*	17.0	6.0	-2.8	-0.5	-2.3
O=C(Cc1ccccc1)NNC1CC(=O)N(c2ccc(Cl)cc2)C1=O (configuration not stated)	-5.8	1.3	-2.9	0.9	1.6	0.2
C[C@@H]1CN([C@@H](C)CO)C(=O)c2cc(NS(=O)(=O)c3ccc(Cl)cc3)ccc2O[C@@H](C)CCCCO[C@@H]1CN(C)Cc1ccc(C(=O)O)cc1	.	.	.	.	.	-1.2
O=C(Nc1ccccc1C(F)(F)F)N1CCC(N2CCCCC2)CC1	-1.2	-2.4	295.6*	0.7	-0.3	.
CN(C)CCCNc1oc(-c2ccccc2Cl)nc1S(=O)(=O)c1ccccc1	.	11.6	-9.1	-9.6	-1.9	-7.3
O=[N+]([O-])c1ccccc1SN(Cc1ccccc1)c1ccccn1	-56.4	6.0	375.5*	-2.5	-1.2	1.2
O=C(O)/C(=C\c1cccc(O)c1)c1ccc(S(=O)(=O)N2CCCC2)s1	17.8	-1.5	13.0	-0.3	2.7	57.9*
CO[C@H]1CN(C)C(=O)c2ccc(NC(=O)C3CCCC3)cc2OC[C@@H](C)N(C)C[C@H]1C	.	.	.	.	.	-1.7
CC(Oc1ccc(Br)cc1)C(=O)N(C)CC(=O)Nc1ccc(N2CCOCC2)cc1 (configuration not stated)	98.7*	3.8	-9.9	2.2	0.8	-122.4
Nc1ccc2nc(-c3ccccc3)[nH]c2c1	99.2*	-2.5	2.8	-1.8	-0.9	.
CC1CCN(S(=O)(=O)c2nnc(NC(=O)COc3ccccc3)s2)CC1	-0.2	1.4	292.5*	1.4	-0.5	0.0
CCOC(=O)c1ccc2[nH]c3c(c2c1)CCCC3	98.3*	5.1	13.6	0.5	1.4	-0.2
C=CCn1c(NCCc2ccccc2)nc2c1c(=O)n(C)c(=O)n2C	-2.5	-3.4	-11.7	6.9	-4.5	.
COc1cccc(NC2=C(NCCO)C(=O)c3ccccc3C2=O)c1	87.2*	24.7	-5.4	-0.7	9.8	10.1
O=C(Nc1cccc(Cl)c1N1CCOCC1)c1cccs1	90.8*	.	1.4	0.6	-1.3	1.3
